About 83,000 compounds went through this panel and 20% of them were active in at least one assay; those are over-represented in the sample as a whole.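 How to read the values: 0–100, growth inhibition (40 = 60% inhibited); 0, no net growth; -100 to 0, cell death (-40 = 40% of starting cells died; -100 = all dead).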 Unmarked numbers belong to inactive results. The source made the active and inactive calls. How the source made its calls: active means growth percent below 10; inactive means the rest.
Tested on: BT-549 breast
Experiment: NCI-60 one-dose screen, 48 h (100 = growth as untreated, 0 = no growth, -100 = all killed)
Conditions: 10 µM unless noted

| SMILES | growth |
| --- | --- |
| COC(C(=O)[C@@H](O)[C@@H](C)O)[C@@H]1Cc2cc3cc(O[C@H]4C[C@@H](O[C@H]5C[C@@H](O)[C@H](O)C(C)O5)[C@H](O)C(C)O4)c(C)c(O)c3c(O)c2C(=O)[C@H]1O[C@H]1C[C@@H](O[C@H]2C[C@@H](O[C@H]3C[C@@H](O)[C@H](OC)C(C)O3)[C@@H](O)C(C)O2)[C@H](O)C(C)O1 (some centres undefined) | -22.9% (active) |
| Cc1nn(-c2ccccc2)c(Oc2ccccn2)c1-c1nc2ccccc2s1 | 95.4% |
| CC(C)(C)n1cc(-c2ccnc(NCCNS(=O)(=O)c3cccc4ccccc34)c2)c(-c2cccc(F)c2)n1 | -80.9% (active) |

Tested on: MDA-MB-435 melanoma
Experiment: as above
Conditions: 10 µM unless noted

| SMILES | growth |
| --- | --- |
| Cc1cccc2c1NC(=O)C2(c1ccc(O)cc1)c1ccc(O)cc1 | 105% |
| Cc1ccc(Cl)cc1Nc1nc(C(F)(F)F)ccc1C(=O)N/N=C/c1cccnc1 | 39.5% |
| C=CCc1c2c(c(OC)c3ccoc13)C(=O)/C(=C/c1ccccc1OC)O2 | 47.8% |
| COC(=O)c1cc(-c2ccc(S(C)(=O)=O)cc2)[nH]c1N/N=C/c1c(Cl)cccc1Cl | -69.7% (active) |
| Cn1cc(-c2csc(-c3c[nH]c4ccc(Br)cc34)n2)c2cnccc21 | -92% (active) |
| O=C(N/N=C/c1ccc(F)cc1)c1ccc(C(F)(F)F)nc1Nc1cccc(C(F)(F)F)c1 | 24.8% |
| N#Cc1c(N)nnn1Cc1cc(=O)oc2c1ccc1ccccc12 | 105% |
| CN(CCOc1ccc(C#N)cc1)CCOc1ccc(C#N)cc1 | 86.3% |
| CCOc1nc(-c2ccccc2)cc2c(O)c(C(=O)NN)[nH]c(=O)c12 | 113% |
| COC(=O)c1c2c(c(C)[n+]([O-])c1C)C(=O)C=C(NCc1ccc(OC)cc1)C2=O | -91.6% (active) |
| CCCCN1C(=O)/C(=c2\sc3n(c2=O)C2C(NN=3)N(CC)C(=O)N2CC)c2ccccc21 (centres undefined) | -34% (active) |
| Nc1ncnc2c1N=C(c1ccc3c(c1)OCO3)CC(c1ccc([N+](=O)[O-])cc1)N2 (centres undefined) | 79.8% |
| COC(=O)c1c2c(c(C)[n+]([O-])c1C)C(=O)C=C(NCc1ccc(Br)cc1)C2=O | -92.8% (active) |
| COc1ccc(C(=S)N2CCN(c3ccccc3Cl)CC2)cc1OC | 91.7% |
| CCOC(=O)c1nc(Nc2ccc(NC(=O)Nc3ccc(F)cc3)cc2)c2ccccc2n1 | 101% |
| CC(C)n1cnc2c(=S)nc[nH]c21 | 94.9% |

| SMILES | growth |
| --- | --- |
| COc1cc(-c2cc(-c3ccc(N(C)C)cc3)nc(N3CCC(O)CC3)c2C#N)cc(OC)c1OC | -18.5% (active) |
| O=C(c1ccc(-c2ccccc2)cc1)c1ccc([N+](=O)[O-])cc1 | 92.6% |
| O=C(Nc1cccc([N+](=O)[O-])c1)c1cc2ccccc2cc1O | -1.29% (active) |
| O=C1c2cccc(NCCN=Cc3cc(O)ccc3O)c2C(=O)c2c(NCCN=Cc3cc(O)ccc3O)cccc21 | -5.74% (active) |
| CN(Cc1ccc(C(F)(F)F)cc1)CC(O)C(=O)Nc1ccc(Cl)cc1 (centres undefined) | -4.56% (active) |
| O=[N+]([O-])c1ccc(N/N=C(/C(=N/Nc2ccc([N+](=O)[O-])cc2)c2ccccc2)c2ccccc2)cc1 | 86.4% |
| Cc1c(-n2nnc(-c3nc4ccccc4s3)c2N)c(=O)n(-c2ccccc2)n1C | 114% |
| Cc1cc(N)c2cc(NC(=O)/C=C\c3ccccc3Cl)ccc2n1 | -80.5% (active) |
| C=C1C(=O)O[C@H]2[C@H]1CC/C(COC(=O)CCSCCC(=O)OC/C1=C/CC[C@@]3(C)O[C@H]3[C@H]3OC(=O)C(=C)[C@@H]3CC1)=C\CC[C@@]1(C)O[C@@H]21 | 8.02% (active) |
| COc1cc(CNS(=O)(=O)c2ccc(C)cc2)ccc1OCc1cn(-c2ccc(Br)cc2)nn1 | 101% |
| CCn1c(SCC(=O)c2ccc(Br)cc2)nnc1-c1ccncc1 | 102% |
| Cc1ccc(-n2c(=S)[nH]c3sc4c(c3c2=O)CCC(=O)C4)cc1 | -33.3% (active) |
| C#Cc1cccc(Nc2ncnc3ccc(-c4cnc(N)nc4)cc23)c1 | 43.2% |
| CCCCN[C@H]1CC[C@@]2(C)[C@@H](CC[C@@]3(C)[C@H]2[C@H](O)C[C@H]2/C(=C(\CCC=C(C)C)C(=O)OC)[C@@H](OC(C)=O)C[C@@]23C)[C@@H]1C | 98% |
| Fc1cc(F)cc(C(c2c[nH]c3ccccc23)c2c[nH]c3ccccc23)c1 | 103% |

From PubChem BioAssay (NCI)
